According to PubChem BioAssay AID485318 (Broad Institute, 2010):
Fewer than 10 of roughly 1,400 compounds were called active.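 How the source made its calls: active means fluorescence-lowering compounds whose fitted half-maximal concentration is at or below ten times the highest valid dose tested; inconclusive means flat curve at 30 to 70% inhibition, or poor fit; inactive means the rest.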 Only a sample is shown.

The compounds below were run against Histone deacetylase 3 (Homo sapiens) (UniProt O15379) (assay: HDAC3 deacetylase inhibitors, dose response, counter-screen for JMJD2C/GASC1 demethylase inhibitor project, biochemical, fluorescence, cherry-picked samples (AID 485318;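 further: enzyme preincubated with compound before substrate and trypsin were added; 0% = neutral control wells and -100% = SAHA positive control wells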)). Settings: recombinant HDAC3, fluorogenic peptide/trypsin coupled; series mostly up to 12 µM; activity change, negative = inhibition: at the top concentration.
Sequence of Histone deacetylase 3 (Homo sapiens) (O15379 whole entry, looked up): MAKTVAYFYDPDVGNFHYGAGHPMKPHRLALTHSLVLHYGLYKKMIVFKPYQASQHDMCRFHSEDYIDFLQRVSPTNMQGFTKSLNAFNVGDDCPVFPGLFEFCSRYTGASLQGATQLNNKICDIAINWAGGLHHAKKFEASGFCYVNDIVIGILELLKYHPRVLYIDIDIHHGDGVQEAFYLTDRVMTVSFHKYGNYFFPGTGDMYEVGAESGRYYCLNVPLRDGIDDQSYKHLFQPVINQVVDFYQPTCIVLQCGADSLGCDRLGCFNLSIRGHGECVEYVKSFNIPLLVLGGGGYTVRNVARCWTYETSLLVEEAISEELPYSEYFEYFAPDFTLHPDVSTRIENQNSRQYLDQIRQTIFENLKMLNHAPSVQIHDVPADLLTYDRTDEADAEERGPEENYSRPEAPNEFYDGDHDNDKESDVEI
`O=C(CSc1nnnn1-c1ccc(Cl)cc1)N1CCc2ccccc2C1` was tested, and the “activity change, negative = inhibition” value was -0.296% (inactive). With `CN(C)c1ccc(C(=O)OCC(=O)N2CCCC2)cc1` the “activity change, negative = inhibition” value was 0.251% (inactive). For `Cc1ccc(S(=O)(=O)NCCC(=O)OCC(=O)Nc2ccccc2Cl)cc1`, the “activity change, negative = inhibition” value was 0.205% (inactive). `Cc1ccc(S(=O)(=O)NC(=O)NCc2ccc(Cl)cc2)cc1` was tested, and the “activity change, negative = inhibition” value was -0.66% (inactive). With `O=c1cc(N/N=C/c2ccccc2)[nH]c(=O)[nH]1` the “activity change, negative = inhibition” value was -0.139% (inactive). In the case of `COc1ccc(NC(=O)N(C)C[C@H]2Oc3c(NS(=O)(=O)c4cccs4)cccc3C(=O)N([C@H](C)CO)C[C@@H]2C)cc1`, the “activity change, negative = inhibition” value is reported as 0.309% (inactive). `COCCCNC(=S)NNC(=O)c1ccccn1` was tested, and the “activity change, negative = inhibition” value was 0.84% (inactive). `Cc1ccc(OCCSc2nnc(-c3cccs3)n2C)cc1` was tested, and the “activity change, negative = inhibition” value was -0.407% (inactive). With `CCCC(=O)Nc1ccc(Oc2ccc(NC(=O)CCC)cc2)cc1` the “activity change, negative = inhibition” value was 0.3% (inactive). `COCCCn1c(SCC(=O)NCc2ccco2)nc2sc3c(c2c1=O)CCC3` was tested, and the “activity change, negative = inhibition” value was 0.159% (inactive). In the case of `CC(C)(C)c1ccc(-c2csc(NNC3=NCCCCC3)n2)cc1`, the “activity change, negative = inhibition” value is reported as -9.81% (inactive). `CC(OC(=O)c1ccc([N+](=O)[O-])s1)C(=O)Nc1ncc(Cl)cc1Cl` (centres undefined) was tested, and the “activity change, negative = inhibition” value was 0.0687% (inactive). In the case of `O=C(c1ccc(Cn2cc([N+](=O)[O-])cn2)o1)N1CCCCCC1`, the “activity change, negative = inhibition” value is reported as 0.287% (inactive). With `COc1ccccc1C(=O)OCc1c(-c2ccccc2)ncc2ccccc12` the “activity change, negative = inhibition” value was -0.395% (inactive). With `Cc1ccc2nc(-c3cccc(NS(C)(=O)=O)c3)cc(-c3ccccc3)c2c1` the “activity change, negative = inhibition” value was 0.133% (inactive). With `COC(=O)C1=C(C)N(CCc2cc(OC)c(OC)c(OC)c2)C(=O)N[C@H]1c1cccs1` the “activity change, negative = inhibition” value was 0.535% (inactive). In the case of `COc1ccc(CNCC(=O)Nc2sccc2C#N)cc1`, the “activity change, negative = inhibition” value is reported as -0.369% (inactive). For `Cc1nn(-c2cccc(C(=O)O)c2)c(C)c1Oc1ccccc1O`, the “activity change, negative = inhibition” value was -0.0812% (inactive). `CCSCC1COC(c2cccn2Cc2ccc(C)cc2)=N1` (centres undefined) was tested, and the “activity change, negative = inhibition” value was 0.82% (inactive). In the case of `COC(=O)CCC(=O)N1CCOCCOCCN(C(=O)CCC(=O)OC)CCOCCOCC1`, the “activity change, negative = inhibition” value is reported as 0.687% (inactive). `O=C1c2sc3nc4c(c(=O)n3c2C(=O)N1c1ccccc1)CCC4` was tested, and the “activity change, negative = inhibition” value was 0.641% (inactive). For `CC(=O)OC(C(=O)NCc1ccc2c(c1)OCO2)c1ccccc1Cl` (centres undefined), the “activity change, negative = inhibition” value was -0.735% (inactive). For `CCC(=O)Nc1cc2c(cc1C(=O)CC)OCCO2`, the “activity change, negative = inhibition” value was -0.0822% (inactive). For `CCOC(=O)c1cc2n(n1)C(C(F)(F)F)CC(C)N2` (centres undefined), the “activity change, negative = inhibition” value was 0.00685% (inactive). With `CCCCNC(=O)c1nn2cc(Br)cnc2c1Br` the “activity change, negative = inhibition” value was 0.783% (inactive). For `Clc1ccc(N=c2ssnc2Cl)nc1`, the “activity change, negative = inhibition” value was 0.426% (inactive). `O=C(c1ccsc1)N1CCN(C(=O)c2cccs2)CC1` was tested, and the “activity change, negative = inhibition” value was 0.464% (inactive). In the case of `COc1ccc2sc(-c3ccc(S(C)(=O)=O)cc3)c(C#CCO)c2c1`, the “activity change, negative = inhibition” value is reported as -0.136% (inactive). For `COc1ccc(CCN=C(NS(=O)(=O)c2ccc(Cl)cc2)c2ccccc2)cc1`, the “activity change, negative = inhibition” value was 0.401% (inactive). `CCN(CC)CCSc1nc2ccccc2c(=S)n1-c1ccccc1` was tested, and the “activity change, negative = inhibition” value was -0.421% (inactive). In the case of `O=C(Cn1nc(-c2ccc(Cl)cc2)ccc1=O)NCC1COCCO1` (centres undefined), the “activity change, negative = inhibition” value is reported as -0.234% (inactive). With `CCC(C)(C)NC(=O)C(c1ccc(C)o1)N(Cc1cccs1)C(=O)Cn1nnc2ccccc21` (centres undefined) the “activity change, negative = inhibition” value was -0.314% (inactive). With `CCC(=O)N1CCc2cc(Br)cc(S(=O)(=O)CC(=O)OC)c21` the “activity change, negative = inhibition” value was 0.319% (inactive). `CCN(CC(=O)Nc1ccc2c(c1)OCCO2)C(=O)CC1CCCC1` was tested, and the “activity change, negative = inhibition” value was 0.513% (inactive). In the case of `O=C(CSc1nc(O)c(Cc2ccccc2)c(=O)[nH]1)c1ccccc1`, the “activity change, negative = inhibition” value is reported as -0.826% (inactive). For `Cc1ccc(CSc2ncnc3onc(C)c23)cc1`, the “activity change, negative = inhibition” value was -0.218% (inactive). With `CCOC(=O)c1c(NC(=O)c2cc(-c3ccc(O)cc3)on2)sc(C(C)=O)c1C` the “activity change, negative = inhibition” value was 0.792% (inactive). With `C[C@@H](CN1CCC[C@H]1CN1C(N)=NC[C@@H]1Cc1ccccc1)N1C[C@@H](Cc2ccccc2)N(CCc2ccc(Cl)c(Cl)c2)C1=N` the “activity change, negative = inhibition” value was -0.0869% (inactive). For `O=C(CSc1nc(-c2ccco2)cc(C(F)(F)F)n1)Nc1ccc(C(=O)N2CCCCC2)cc1`, the “activity change, negative = inhibition” value was -1.01% (inactive). For `COc1cccc(OC)c1C(=O)NC(=S)N1CCOCC1`, the “activity change, negative = inhibition” value was 0.0161% (inactive). For `COc1cccc(-n2nnc3c(=O)n(Cc4ccccc4F)cnc32)c1`, the “activity change, negative = inhibition” value was -0.245% (inactive). `CCn1c(SCC(=O)NCc2ccco2)nnc1-c1cccs1` was tested, and the “activity change, negative = inhibition” value was -0.00731% (inactive). `CSc1nc(N)nc2c1ncn2CC(=O)N[C@H](C)c1cccc2ccccc12` was tested, and the “activity change, negative = inhibition” value was -0.21% (inactive). `COC(=O)C1=C(C)N(Cc2ccccc2)C(=NCCc2c[nH]c3ccccc23)N[C@H]1c1ccccc1` was tested, and the “activity change, negative = inhibition” value was 0.954% (inactive). `CC(=O)c1c(C)[nH]c(C(=O)NCCC2=CCCCC2)c1C` was tested, and the “activity change, negative = inhibition” value was 0.207% (inactive). For `COc1ccc(S(=O)(=O)Nc2ccc3c(c2)CC(=O)N([C@@H](C)CO)C[C@H](C)[C@@H](CN(C)S(=O)(=O)c2ccc(F)cc2)O3)cc1`, the “activity change, negative = inhibition” value was -0.0258% (inactive). For `COc1ccccc1NC(=O)COC(=O)c1[nH]c(=O)[nH]c(=O)c1N`, the “activity change, negative = inhibition” value was -0.201% (inactive). With `Cc1cccc(N2CC(C(=O)Nc3nnc(SCC(=O)Nc4nccs4)s3)CC2=O)c1` (centres undefined) the “activity change, negative = inhibition” value was 0.958% (inactive). For `CN(C)c1nc(C(=O)Nc2ccccc2)nc(N(C)C)n1`, the “activity change, negative = inhibition” value was 0.331% (inactive). `CCOc1ccc(-c2nc(CSCC(=O)NC3CCCc4ccccc43)c(C)o2)cc1` (centres undefined) was tested, and the “activity change, negative = inhibition” value was 0.296% (inactive). `Cc1cc2cc3c(cc2nc1SCC(=O)N1CCOCC1)OCO3` was tested, and the “activity change, negative = inhibition” value was 0.249% (inactive). In the case of `CC(C)(C)OC(=O)CNC(=O)c1[nH]cnc1C(=O)N[C@@H](CCCCN)C(=O)OC(C)(C)C`, the “activity change, negative = inhibition” value is reported as 0.233% (inactive). For `COc1ccc(OC)c(Nc2nnc(C)c(=O)[nH]2)c1`, the “activity change, negative = inhibition” value was -0.0817% (inactive). In the case of `O=C(O)CCCNC(=O)c1cccc(C(=O)NCCCC(=O)O)n1`, the “activity change, negative = inhibition” value is reported as 1.32% (inactive). In the case of `O=C(O)c1cc(O)c2c(c1)[C@@H]([C@H]1c3cc(C(=O)O)cc(O)c3C(=O)c3c(O[C@@H]4O[C@H](CO)[C@@H](O)[C@H](O)[C@H]4O)cccc31)c1cccc(O[C@@H]3O[C@H](CO)[C@@H](O)[C@H](O)[C@H]3O)c1C2=O`, the “activity change, negative = inhibition” value is reported as 0.118% (inactive). In the case of `CN(C)CCNC(=O)c1onc(CSc2ccncc2)c1C(=O)NCCN(C)C`, the “activity change, negative = inhibition” value is reported as -0.121% (inactive). For `N#CC(C(=O)NCCc1ccccc1)c1nc2ccccc2nc1N1CCOCC1` (centres undefined), the “activity change, negative = inhibition” value was -0.358% (inactive). With `COc1ccc(NC(=O)CNC(=O)c2nn(-c3ccc(OC)c(Cl)c3)c(=O)c3ccccc23)c(OC)c1` the “activity change, negative = inhibition” value was -0.0159% (inactive). `Cc1ccc(-c2noc(C3CCN(S(C)(=O)=O)CC3)n2)o1` was tested, and the “activity change, negative = inhibition” value was -0.331% (inactive). In the case of `Cc1nnc(N2C(=O)c3cccc4c([N+](=O)[O-])ccc(c34)C2=O)s1`, the “activity change, negative = inhibition” value is reported as 0.858% (inactive). For `CCOC(=O)CCCCCC(=O)Nc1ccc2c(c1)CC(=O)N([C@@H](C)CO)C[C@H](C)[C@@H](CN(C)C(=O)Nc1ccc3c(c1)OCO3)O2`, the “activity change, negative = inhibition” value was -0.431% (inactive). In the case of `CSc1ccccc1C(=O)Nc1ccc(C)c(C)c1`, the “activity change, negative = inhibition” value is reported as -0.311% (inactive). For `CC(C)N(C(=O)[C@H]1CC(CC(=O)NCc2cccc(C(F)(F)F)c2)C(=O)N2CCc3c([nH]c4ccccc34)[C@]12C)C(C)C` (some centres undefined), the “activity change, negative = inhibition” value was -0.336% (inactive). In the case of `N#Cc1ccc(C23OCCN2CCn2nc4ccccc4c23)cc1` (centres undefined), the “activity change, negative = inhibition” value is reported as 0.331% (inactive). With `CCc1ccc(NC(=O)C/C(C)=N/NC(=O)COc2ccc(C)cc2Br)cc1` the “activity change, negative = inhibition” value was 0.354% (inactive). For `COc1ccc(-c2csc(NNC3=NCCCCC3)n2)cc1`, the “activity change, negative = inhibition” value was 0.716% (inactive). With `CC1(C)C2CCC1(CS(=O)(=O)N1CCN(c3ccccc3F)CC1)C(=O)C2` (centres undefined) the “activity change, negative = inhibition” value was 0.137% (inactive). For `Cc1ccc(O)c(C(=O)c2cc(C#N)c(=O)n(CC3CCCO3)c2)c1` (centres undefined), the “activity change, negative = inhibition” value was -0.325% (inactive). In the case of `CCOC(=O)c1ccc2c(c1)nc(COc1ccc3ccccc3c1)n2CC`, the “activity change, negative = inhibition” value is reported as 0.593% (inactive). In the case of `O=C(NCc1ccccn1)c1ccc(OC2CCN(Cc3cccs3)CC2)cc1`, the “activity change, negative = inhibition” value is reported as -0.641% (inactive). `CCOC(=O)c1sc(Nc2nc(OC)cc(OC)n2)nc1C` was tested, and the “activity change, negative = inhibition” value was -0.509% (inactive). In the case of `CN(C)C(=O)c1cccc(-c2csc(N3CCC(C(N)=O)CC3)n2)c1`, the “activity change, negative = inhibition” value is reported as 0.16% (inactive). In the case of `COc1ccc(-c2ccc3oc(-c4ccsc4)cc(=O)c3c2)cn1`, the “activity change, negative = inhibition” value is reported as 0.0488% (inactive). With `COc1ccc(CCNC(=O)c2cccc(NS(=O)(=O)c3ccccc3F)c2)cc1OC` the “activity change, negative = inhibition” value was 0.204% (inactive).
